Values joined by “and” are separate entries in the source; they are usually repeats but may differ in a detail not shown here. Equal entries are not always repeated. Values without a mark were called inactive. Records with an inconclusive call do not appear. Entries that show only a call come without a potency. Active and inactive are the calls of the source. Unless noted, calls follow the shape of the dose curve; as a rule, active = well fitted curve in the direction sought with a large enough effect in the repeat runs; inconclusive = weak or mixed curves; inactive = no such curve, though single readings can be large; an effect the other way counts as inactive or inconclusive.
Key:
[1] = qHTS assay to identify small molecule antagonists of the estrogen receptor alpha (ER-alpha) signaling pathway using the BG1 cell line in the presence of 0.1 nM 17-beta-estradiol - cell viability counter screen (AID 1259241); also: nearly all actives have a fitted effect of over 40% in size; also: potency is read from the fitted curve at half-maximal effect
Procedure, shortened: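 Measures cytotoxicity alongside the ER-alpha antagonist readout: VM7Luc4E2 cells, charcoal-stripped serum, 0.1 nM 17beta-estradiol final, 22 hr compound incubation at 37C, CellTiter-Fluor fluorescence.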

[2] = qHTS assay to identify small molecule antagonists of the androgen receptor (AR) signaling pathway using the MDA cell line in the presence of 0.5 nM R1881 - cell viability counter screen (AID 1259242); also: nearly all actives have a fitted effect of over 45% in size; also: potency is read from the fitted curve at half-maximal effect
Procedure, shortened: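 Live-cell protease fluorescence, CellTiter-Fluor, 30 min at 37C. Cells: MDA-kb2, 3,000/well, preincubated 5 hr. Compounds plus 0.5 nM R1881 final, 16 hr, 37C, 0% CO2.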

[3] = qHTS assay to identify small molecule phospholipidosis (PLD) inducers (AID 1259344; active = well fitted curve in the direction sought with a large enough effect; an effect the other way counts as inactive or inconclusive)
Procedure, shortened: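 Phospholipid accumulation was scored by imaging: fixed, Hoechst-counterstained HepG2 cells stained with LipidTOX Red after 24 h compound exposure at 37 C. Read-outs were pit count and pit intensity per well or per cell, with amiodarone and DMSO controls.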

[4] = qHTS assay to identify small molecule HDAC inhibitors (AID 1259364); also: potency is read from the fitted curve at half-maximal effect;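 also: wild-type HCT-116 cells with endogenous class I/II HDAC activity; nearly all actives have a fitted effect of over 45% in size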
Procedure, shortened: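 HCT-116 (wild type), 1,500 cells/well, overnight; compound 2 hr 37C 5% CO2; HDAC-Glo I/II reagent 30 min RT; luminescence readout.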

[5] = qHTS assay to identify small molecule HDAC inhibitors - cell viability counter screen (AID 1259365); also: nearly all actives have a fitted effect of over 50% in size; also: potency is read from the fitted curve at half-maximal effect
Procedure, shortened: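 Following a 2hr exposure of overnight-plated wild-type HCT-116 cells to DMSO-delivered compounds, CellTiter-Glo was added and luminescence recorded after 30min at room temperature.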

[6] = qHTS assay to identify small molecule antagonists of the sonic hedgehog signaling (Shh) pathway - cell viability counter screen (AID 1259367); also: nearly all actives have a fitted effect of over 55% in size; also: potency is read from the fitted curve at half-maximal effect
Procedure, shortened: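 Viability was read by CellTiter-Fluor fluorescence in the same wells, reagent added 23 hr into compound treatment and incubated 1 hr at 37C. The 3T3 Gli1-Luc reporter cells (2,000/well) received conditioned medium after compound and ran 24 hr.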

[7] = qHTS assay to identify small molecule agonists of the sonic hedgehog signaling (Shh) pathway (AID 1259368; calls by dose curve;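 also: NIH/3T3-derived 3T3Gli1-Luc cells carrying a stable Gli1-driven firefly luciferase reporter; series mostly up to about 92 µM; nearly all actives have a fitted effect of over 15% in size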)
Procedure, shortened: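 Read-out: firefly luciferase luminescence from a Gli1 response element reporter stably integrated in NIH/3T3-derived 3T3Gli1-Luc cells, measured 30 min at room temperature after reagent addition. Compound exposure lasted 24 hr at 37 C, 5% CO2.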

[8] = qHTS assay to identify small molecule agonists of the sonic hedgehog signaling (Shh) pathway - cell viability counter screen (AID 1259366); also: nearly all actives have a fitted effect of over 50% in size; also: potency is read from the fitted curve at half-maximal effect
Procedure, shortened: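 After a 4hr attachment at 37C, NIH/3T3 cells bearing an integrated Gli1-driven luciferase reporter were dosed with compounds. Treatment lasted 24hr, with the final hour including CellTiter-Fluor for a fluorescence viability measurement.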

[9] = target: Estrogen receptor (Homo sapiens) (UniProt P03372); assay: qHTS assay to identify small molecule antagonists of the estrogen receptor alpha (ER-alpha) signaling pathway using the BG1 cell line in the presence of 0.1 nM 17-beta-estradiol (AID 1259244); also: nearly all actives have a fitted effect of over 50% in size
Procedure, shortened: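 Luminescence after ONE-Glo (30 min, room temperature) measured ERE-luciferase activity in VM7Luc4E2 cells treated 22 h with compound and 0.1 nM final 17beta-estradiol as stimulator.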

Chain of Estrogen receptor (Homo sapiens) (P03372 whole entry, looked up): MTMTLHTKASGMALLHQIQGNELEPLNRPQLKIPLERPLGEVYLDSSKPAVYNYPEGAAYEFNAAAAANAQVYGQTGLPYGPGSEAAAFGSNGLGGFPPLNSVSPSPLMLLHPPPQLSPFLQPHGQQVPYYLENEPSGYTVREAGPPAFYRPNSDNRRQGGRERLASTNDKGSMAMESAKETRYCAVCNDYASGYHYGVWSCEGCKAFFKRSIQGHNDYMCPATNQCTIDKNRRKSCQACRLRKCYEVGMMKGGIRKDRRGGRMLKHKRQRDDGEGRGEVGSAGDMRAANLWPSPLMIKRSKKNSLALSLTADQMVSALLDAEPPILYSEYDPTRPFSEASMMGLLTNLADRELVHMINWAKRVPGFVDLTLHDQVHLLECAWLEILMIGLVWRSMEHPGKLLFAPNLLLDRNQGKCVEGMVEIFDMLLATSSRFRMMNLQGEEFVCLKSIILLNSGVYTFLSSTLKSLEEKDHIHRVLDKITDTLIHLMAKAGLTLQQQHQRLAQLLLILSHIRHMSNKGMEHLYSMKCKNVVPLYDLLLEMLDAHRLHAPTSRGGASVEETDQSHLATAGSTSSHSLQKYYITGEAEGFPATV

Row | Structure (SMILES) | Potency [1] | Potency [2] | Potency [3] | Potency [4] | Potency [5] | Potency [6] | Potency [7] | Potency [8] | PLD induction [3] | Potency [9]
1 | CC(=O)N/N=C/c1ccc([N+](=O)[O-])o1 | inactive | inactive | inactive | inactive | inactive | inactive | inactive | – | – | –
2 | Oc1c(I)cc(I)c2cccnc12 | inactive | inactive | inactive | inactive | inactive | inactive | – | inactive | – | –
3 | COc1ccccc1N1CCN(CC(O)COc2cccc3ccccc23)CC1 (centres undefined) | inactive | inactive | inactive | inactive | inactive | inactive | inactive | – | – | –
4 | CN1CC(=O)N2[C@H](c3ccc4c(c3)OCO4)c3[nH]c4ccccc4c3C[C@@H]2C1=O | inactive | inactive | inactive | inactive | inactive | inactive | – | inactive | – | –
5 | NNC(=O)CP(=O)(c1ccccc1)c1ccccc1 | inactive | inactive | inactive | inactive | inactive | inactive | inactive | inactive | – | –
6 | CCCCCC[C@@H](O)C/C=C\CCCCCCCC(=O)O | inactive | inactive | inactive | inactive | inactive | inactive | inactive | inactive | – | –
7 | CC1(C)S[C@@H]2[C@H](NC(=O)C(c3ccccc3)S(=O)(=O)O)C(=O)N2[C@H]1C(=O)O (some centres undefined) | inactive | inactive | inactive | inactive | inactive | inactive | inactive | inactive | – | –
8 | CC1(C)[C@H](C(=O)O)N2C(=O)C[C@H]2S1(=O)=O | inactive | inactive | – | inactive | inactive | inactive | inactive | inactive | 7.08% [at 7.66 µM] | –
9 | CCC1NC(=O)c2cc(S(N)(=O)=O)c(Cl)cc2N1 (centres undefined) | inactive | inactive | inactive | inactive | inactive | inactive | inactive | – | – | –
10 | CCOc1ccccc1O[C@H](c1ccccc1)[C@H]1CNCCO1 | inactive | inactive | inactive | inactive | inactive | – | inactive | – | – | –
11 | Oc1cccc(Nc2ccccc2)c1 | inactive | inactive | – | inactive | inactive | inactive | inactive | – | – | inactive
12 | O=C(Nc1cccc2c(=O)cc(-c3nn[nH]n3)oc12)c1ccc(OCCCCc2ccccc2)cc1 | inactive | inactive | inactive | inactive | inactive | inactive | inactive | inactive | – | –
13 | Cc1[nH]cnc1CN1CCc2c(c3ccccc3n2C)C1=O | inactive | inactive | inactive | inactive | inactive | inactive | inactive | inactive | – | –
14 | C[C@@H](CN(C)C)CN1c2ccccc2Sc2ccccc21 | inactive | inactive | – | inactive | inactive | – | inactive | – | – | inactive
15 | CC(=O)OCC[N+](C)(C)C | inactive | inactive | inactive | inactive | inactive | inactive | – | inactive | – | –
16 | COc1cc(Nc2c(C#N)cnc3cc(OCCCN4CCN(C)CC4)c(OC)cc23)c(Cl)cc1Cl | inactive | 29.8 µM (active) | inactive | inactive | inactive | inactive | inactive | 29.8 µM (active) | – | –
17 | CCCCCCNC(=O)n1cc(F)c(=O)[nH]c1=O | inactive | inactive | inactive | inactive | inactive | inactive | inactive | inactive | – | –
18 | O=C(O)CCc1nc(-c2ccccc2)c(-c2ccccc2)o1 | inactive | inactive | inactive | inactive | inactive | inactive | – | inactive | – | –
19 | COc1cc(N)c(Cl)cc1C(=O)NC1CCN(CCCOc2ccc(F)cc2)CC1OC (centres undefined) | inactive | inactive | inactive | inactive | inactive | inactive | inactive | – | – | –
20 | CN1CCCN=C1COC(=O)C(O)(c1ccccc1)C1CCCCC1 (centres undefined) | inactive | inactive | – | inactive | inactive | inactive | inactive | – | – | inactive
21 | Cc1ccc2c(Br)cc(Br)c(O)c2n1 | inactive | inactive | inactive | inactive | inactive | inactive | – | – | – | –
22 | CC(C)=CCC1C(=O)N(c2ccccc2)N(c2ccccc2)C1=O | inactive | inactive | inactive | inactive | inactive | inactive | inactive | inactive | – | –
23 | O=C(O)c1ccc(OCCCOc2ccc(C(=O)O)cc2)cc1 | inactive | inactive | inactive | inactive | inactive | inactive | inactive | – | – | –
24 | CN(C)CCN1C(=O)c2ccccc2N(C)c2ccccc21 | inactive | inactive | inactive | inactive | inactive | inactive | inactive | inactive | – | –
25 | CC1(C)O[C@@H]2C[C@H]3[C@@H]4C[C@H](F)C5=CC(=O)C=C[C@]5(C)[C@H]4[C@@H](O)C[C@]3(C)[C@]2(C(=O)CO)O1 | inactive | inactive | inactive | inactive | inactive | inactive | inactive | inactive | – | –
26 | CC(C)C[C@H](NC(=O)[C@H](CCc1ccccc1)NC(=O)CN1CCOCC1)C(=O)N[C@@H](Cc1ccccc1)C(=O)N[C@@H](CC(C)C)C(=O)[C@@]1(C)CO1 | inactive | 16.8 µM (active) | inactive | inactive | inactive | inactive | inactive | inactive | – | –

Row | Structure (SMILES) | Potency [1] | Potency [2] | Potency [3] | Potency [4] | Potency [5] | Potency [6] | Potency [7] | Potency [8] | PLD induction [3] | Potency [9]
27 | CC1(C)[C@@H](OC(=O)CCC(=O)O)CC[C@]2(C)[C@H]3C(=O)C=C4[C@@H]5C[C@@](C)(C(=O)O)CC[C@]5(C)CC[C@@]4(C)[C@]3(C)CC[C@@H]12 | inactive | inactive | inactive | inactive | inactive | inactive | inactive | inactive | – | –
28 | CCCCOc1ccc(OCCCN2CCOCC2)cc1 | inactive | inactive | inactive | inactive | inactive | inactive | inactive | – | – | –
29 | CN(C(=O)CN(CCO)CC(=O)N(C)C(C)(C)Cc1ccccc1)C(C)(C)Cc1ccccc1 | inactive | inactive | inactive | inactive | inactive | – | inactive | – | – | –
30 | CCn1cc(C(=O)O)c(=O)c2cc(F)c(N3CCNCC3)cc21 | inactive | inactive | inactive | inactive | inactive | inactive | – | – | – | –
31 | O=C(CCCN1CC=C(n2c(=O)[nH]c3ccccc32)CC1)c1ccc(F)cc1 | inactive | inactive | inactive | inactive | inactive | inactive | – | inactive | – | –
32 | CN1C(=O)c2ccccc2C1=O | inactive | inactive | inactive | inactive | inactive | – | – | inactive | – | –
33 | CCN(CC)CCNC(=O)COc1ccc(OC)cc1 | inactive | inactive | inactive | inactive | inactive | inactive | – | – | – | –
34 | C[C@@]12CCC[C@H]1[C@@H]1CC[C@H]3C[C@@H](O)CC[C@]3(C)[C@H]1CC2 | inactive | inactive | – | inactive | inactive | inactive | inactive | inactive | 17.2% [at 7.66 µM] | –
35 | CC1CC(OC(=O)C(O)c2ccccc2)CC(C)(C)N1C (centres undefined) | inactive | inactive | inactive | inactive | inactive | inactive | inactive | inactive | – | –
36 | COC(=O)C1=C(C)NC(C)=C(C(=O)O[C@@H]2CCCN(Cc3ccccc3)C2)[C@@H]1c1cccc([N+](=O)[O-])c1 | inactive | inactive | inactive | inactive | inactive | – | inactive | – | – | –
37 | CO/N=C(/C(=O)N[C@@H]1C(=O)N2C(C(=O)O)=C(COC(N)=O)CS[C@H]12)c1ccco1 | inactive | inactive | inactive | inactive | inactive | inactive | inactive | inactive | – | –
38 | CCOC(=O)c1ccc(C#Cc2ccc3c(c2)C(C)(C)CCS3)nc1 | inactive | inactive | inactive | inactive | inactive | inactive | inactive | inactive | – | –
39 | c1ccc2sc(SN(C3CCCCC3)C3CCCCC3)nc2c1 | inactive | inactive | – | inactive | inactive | inactive | inactive | – | – | inactive
40 | Cc1ccc(Cl)c(Nc2ccccc2C(=O)O)c1Cl | inactive | inactive | inactive | inactive | inactive | inactive | inactive | inactive | – | –
41 | CC(C)C(O)(c1ccc(OC(F)(F)F)cc1)c1cncnc1 (centres undefined) | inactive | inactive | – | inactive | inactive | inactive | – | – | – | –
42 | CC(=O)c1ccc([N+](=O)[O-])cc1 | inactive | inactive | – | inactive | inactive | inactive | inactive | – | – | –
43 | CCCCCCCCN | inactive | inactive | – | inactive | inactive | inactive | inactive | inactive | – | –
44 | CCCCCCCCC(CCCCCC)C(=O)O (centres undefined) | inactive | inactive | – | inactive | inactive | inactive | inactive | – | – | –
45 | O=c1[nH]ncc2ccccc12 | inactive | inactive | – | inactive | inactive | inactive | – | – | – | –
46 | CC1=C(Br)C(=O)C(Br)=C/C1=C(/c1ccccc1S(=O)(=O)O)c1cc(Br)c(O)c(Br)c1C | 18.6 µM (active) | 18.6 µM (active) | – | 7.39 µM (active) | 18.6 µM (active) | 20.8 µM (active) | inactive | 18.6 µM (active) | – | –
47 | O=c1c(O)c(-c2ccc(O)cc2)oc2cc(O)cc(O)c12 | inactive | inactive | – | 21.6 µM (active) and 16.4 µM (active) | inactive | 48.4 µM (active) | inactive | inactive | – | –
48 | O=C(O)c1cccc(-c2noc(-c3ccccc3F)n2)c1 | inactive | inactive | inactive | 0.422 µM (active) | – | inactive | inactive | inactive | – | –
49 | Cc1ccc(OC(=O)c2ccccc2O)cc1 | inactive | inactive | – | 15.4 µM (active) | inactive | inactive | inactive | – | – | –
50 | CC(C)(O)c1ccc(CNC(=O)c2cccnc2Oc2ccc3nonc3c2)cc1 | inactive | inactive | – | inactive | inactive | inactive | inactive | – | – | –
51 | Clc1cc(Cl)nc(Cl)n1 | inactive | inactive | – | inactive | inactive | inactive | – | inactive | – | –
52 | CCCCCCCC/C=C\CCCCCCCCO | inactive | inactive | – | inactive | inactive | inactive | inactive | – | – | –
